Target: AMP-activated protein kinase, AMPK (Homo sapiens) (UniProt P54646+O43741+P54619+Q9UGJ0+Q9Y478+Q13131+Q9UGI9)
Experiment: AMP-dependent Kinase enzyme assay. An in vitro enzyme assay that detects ADP turnover that is directly proportional to AMPK activity. This uses naive AMPK that is activated during the assay with MK-8722
Assay type: functional
Design: scale not given: direction of the effect not stated beside the values
Details: 30 µM

SMILES | Percent Effect [%]
Cn1cccc1C(=O)N1CC[C@@]2(O)CCN(S(C)(=O)=O)C[C@H]2C1 | 4.08
NC1CCc2nc(-c3cccnc3)nc(Nc3ccc(F)cc3)c2C1 (stereo not given) | 27.2
CCc1noc(C(C)N2CCc3c(ncn3C3CC3)C2)n1 (stereo not given) | 14.3
CC(C)(C(=O)N[C@@H]1CCC[C@@H](O)[C@@H]1O)c1cccc(F)c1 | 15.9
CN(C)c1nccnc1C1CCN(C(=O)C2(C)CCCCN2C)CC1 (stereo not given) | 9.26
COc1c(C(=O)NC(C)Cc2ccccc2Cl)c(C)nn1C (stereo not given) | 0.464
CN(Cc1ccccc1-n1cccn1)C[C@@H]1CCCN2CCCC[C@H]12 | -9.27
CSCCN1CCC(NC(=O)c2cccc(C3CCCNC3)c2)CC1 (stereo not given) | -2.91
CC(C)(C)c1nc(CNc2cc3c(cc2Cl)NC(=O)CO3)no1 | 2.92
Cn1c(CN2CC[C@](C)(O)C(C)(C)C2)cc2ccccc21 | 12.4
Cc1ccc(C(=O)NC2CCN(C)CC2)cc1N(C)S(C)(=O)=O | -1.82
CC(C)(CNc1cccc(Cl)c1)NC(=O)C1CCCN(CC(N)=O)C1 (stereo not given) | 40.1
CC(C)NC(=O)CN(C)C(=O)c1csc(Cc2ccccc2F)n1 | 5.04
CCCS(=O)(=O)N1CCN(CCCO)CC1 | 89.9
CC(C)c1nc(C2CCCN2CCc2ccccn2)no1 (stereo not given) | 20.7
CC1COCCN1C(=O)Cc1cc(Cl)c2c(c1)OCCCO2 (stereo not given) | 7.18
CCC(=O)NC1CCCN(c2cncc(OCc3ccccc3)n2)C1 (stereo not given) | 5.23
OC(c1cnn(-c2ccccc2)c1)C(F)(F)F (stereo not given) | -6.83
COc1ccc(Cl)cc1C(=O)N1C[C@@H](NC(=O)N(C)C)[C@H](C(C)C)C1 | 2.28
CNS(=O)(=O)CC(=O)N1CCC(c2cc3ccccc3[nH]2)CC1 | 16.4

SMILES | Percent Effect [%]
Cc1cnn(CC2CCN(CC(O)Cn3cccn3)CC2)c1 (stereo not given) | 11.8
CC1(C)Cc2nc(C(C)(C)C)ncc2C(NC(=O)C2(N)CC2)C1 (stereo not given) | -16.9
Cc1nonc1CNC(=O)C(C)Oc1cccc(F)c1 (stereo not given) | 11.1
CN([C@@H]1CC[C@@H](N2CCCC2)[C@@H]1O)S(=O)(=O)c1ccccc1 | -6.19
CCCn1cc(CN2CCOCC2c2[nH]ncc2C)cn1 (stereo not given) | 14.3
CSc1nccc(N2CCC3(CCCN(Cc4ccc(F)cc4)C3)C2)n1 (stereo not given) | 3.61
O=C(Cc1c(F)cccc1Cl)Nc1cc(N2CCOCC2)ncn1 | 5.35
CC(C)N1CCC(NC(=O)c2cn(-c3ccc(F)cc3)nn2)C1 (stereo not given) | -3.78
Cc1ccc2c(C(=O)N(C)C)cc(-c3cnn(CCO)c3)nc2c1C | 7.33
CN1CCN(C(=O)CCn2ncc3ccccc32)CC(C(N)=O)C1 (stereo not given) | 7.38
COc1ccccc1S(=O)(=O)N1CCN(C)[C@@H]2CS(=O)(=O)C[C@@H]21 | -1.29
CC(c1ncc(-c2ccccc2)o1)N1CCN(C(=O)C(C)(C)C)CC1 (stereo not given) | 12.7
O=C1OCCCN1Cc1nc(-c2ccc(N3CCCCC3)cc2)no1 | -1.59
CCCc1n[nH]c(=O)n1Cc1ccc(OC)cc1 | 3.68
O=C(Nc1ccc(Br)cc1F)c1ccc(N2CCOCC2)nn1 | -1.73
COc1ncc(NCc2ccc(F)cc2)cc1C(N)=O | 5.39
Cn1c(CO)nnc1SCc1c(F)cccc1Br | 2.62
Cc1cc(C(=O)Nc2ccc(OCCN3CCN(C)CC3)cc2)[nH]n1 | 14.7
COc1ccc(CN2CC(n3cccn3)C2)cc1F | -6.94
Cc1c(NC(=O)N(C)CCn2cnnc2)cccc1OC1CCCC1 | -2.5

From ChEMBL document CHEMBL3988442, “University of Dundee, Small-Polar-MMV Screening Library” (2021)
